KCNQ2 inh = rat KCNQ2 potassium channel inhibitors, primary screen, cell-based, CHO-K1, FluxOR thallium flux, B-score; Potassium voltage-gated channel subfamily KQT member 2 (Rattus norvegicus), O88943; B-score at 10 µM; hit rate 1.1% among 310,000; AID 2156, 2009; 20 min; active compounds read low;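 active = fluorescence ratio B-score at most minus 3 library SDs, with starting brightness B-score within 2 library SDs, cut at about -5.5 in these data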
KCNQ2 pot = potentiators of rat KCNQ2 potassium channel; hit rate 0.54% among 310,000; AID 2239, 2010; Potassium voltage-gated channel subfamily KQT member 2 (Rattus norvegicus), O88943; B-score at 10 µM; CHO-K1 KCNQ2, FluxOR thallium flux fluorescence; active compounds read high;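 active = fluorescence ratio B-score at least 3 SD of library B-scores, with initial fluorescence B-score within 3 of them, cut at about 5.3 in these data; same plate scores as AID 2156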;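 also: B-score of peak minus minimum over baseline fluorescence ratio after K+ and Tl+ stimulus; positive B-score means potentiation of KCNQ2 with more thallium influx and brighter signal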
Large screens that a line does not name were inactive. Most compounds without a hit are left out; they make up all but 1.6% or so of the library.

CCOc1cc(-c2cn(S(=O)(=O)c3cccc4nsnc34)nc2N)cc(OCC)c1OCC	KCNQ2 inh -6.32
CCN(CC)S(=O)(=O)c1cc(C(=O)OCC(=O)NC2CCCc3ccccc32)ccc1C (configuration not stated)	KCNQ2 inh -7.7
O=C(C1COc2ccccc2O1)N1CCN(c2ccccc2F)CC1 (configuration not stated)	none (no result: KCNQ2 pot)
O=C(COc1ccc(Cl)cc1)NCc1nnc(SCC(=O)Nc2ccccc2F)o1	none
CN(C)S(=O)(=O)NCC1CCCN(Cc2cc3ccccc3s2)C1 (configuration not stated)	none
COC(=O)c1cc(=O)n(Cc2ccc3c(c2)OCO3)c(=Nc2ccc(F)cc2)s1	none (no result: KCNQ2 pot)
CCCOc1ccc(C(=O)CCNC(Cc2c[nH]c3ccccc23)C(=O)O)cc1 (configuration not stated)	KCNQ2 inh -6
CCn1c(CNc2nc3ccccc3n2C(C)C)nc2ccccc21	KCNQ2 inh -8.3
Cc1oc2c(c1C(=O)Nc1cccc(C(=O)O)c1)CCCC2	KCNQ2 pot 5.57
CC(=O)N(Cc1ccc(Br)cc1)c1cccc(C)c1C	KCNQ2 inh -6.49
COC(=O)[C@@H](N)CS	none
CC(=O)Nc1nonc1NC(=O)COc1ccccc1	none
Cc1ccc(C)c(NS(=O)(=O)c2cc(C(=O)NCc3ccccn3)ccc2C)c1	none
CCOC(=O)/C(C)=N/NC(=O)c1ccc([N+](=O)[O-])cc1	none
COc1cccc(CN2CC(C(=O)NCCCn3cccn3)CCC2=O)c1 (configuration not stated)	none (no result: KCNQ2 pot)
CCC(C)(C)n1nnnc1C(c1cc2ccc(OC)cc2[nH]c1=O)N1CCc2ccccc21 (configuration not stated)	KCNQ2 inh -6.11
Cc1ccc2c(CN3CCCCC3C)cc(=O)oc2c1 (configuration not stated)	none
Cc1ccc(-n2nc3c(=O)n(C(C)C(=O)NCc4ccccc4Cl)nc(C)c3c2C)cc1 (configuration not stated)	KCNQ2 inh -8.1
O=C(c1ccc(Cl)c(Cl)c1)N(Cc1ccco1)c1ccc(O)cc1	KCNQ2 inh -6.39
Cn1c(O)c(C=NCC2CCNCC2)c(=O)n(C)c1=O	none
CCCOc1ccc(C(=O)CCN2CCCCC2)cc1	none (no result: KCNQ2 pot)
COc1ccc(C)cc1NC(=S)N1CC(C)OC(C)C1 (configuration not stated)	none
Cc1ccc(NCc2nnc(SCC(=O)c3ccccc3)n2Cc2ccco2)c(C)c1	KCNQ2 inh -7.8
COc1ccc(NC(=O)CC2C(=O)N(C)C(=S)N2CCc2ccc(F)cc2)cc1 (configuration not stated)	none (no result: KCNQ2 pot)
Cc1ccc(-c2csc(NC(=O)c3cc([N+](=O)[O-])ccc3N3CCOCC3)n2)cc1	none (no result: KCNQ2 pot)
CCC(C)NC(=O)[C@H]1N2C(=O)c3c(ccc(OC)c3OC)C2SC1(C)C (some centres not stated)	none
COc1ccc(Cl)cc1N1C(=O)/C(=C\c2sccc2C)N=C1SCC(=O)NC1CC1	none (no result: KCNQ2 pot)
CCC(=O)c1ccc(OCC(=O)OCC(=O)N2CCCc3ccccc32)cc1	none
CC(=O)Sc1nc(-c2ccccc2)[nH]c1S(=O)(=O)c1ccc(C)cc1	KCNQ2 inh -11.2
O=c1[nH]cnc2scc(-c3ccsc3)c12	none
CC(C)(C)c1ccccc1N=Cc1ccc2ccccc2n1	KCNQ2 inh -6.4
O=C(CC1SC(=Nc2ccccc2)N(CCc2ccccn2)C1=O)Nc1ccc(F)cc1 (configuration not stated)	none
C[C@H]1CN=C(Nc2ccccc2)N1CCC1CCCC1	none
C[C@H]1COC2=C1C(=O)C(=O)c1c2ccc2c1CCCC2(C)C	KCNQ2 inh -6.2
COc1ccccc1-c1cc(C(=O)N2CCc3ccccc3C2)c2ccccc2n1	none (no result: KCNQ2 pot)
Cc1cccc(N2CC(C(=O)Nc3nccs3)CC2=O)c1C (configuration not stated)	none
O=C(NC(=O)N1CCN(c2ccc([N+](=O)[O-])cn2)CC1)c1c(Cl)cccc1Cl	none (no result: KCNQ2 pot)
O=S(=O)(c1ccccc1Cl)N1CCCC1c1nc(-c2cccc(Cl)c2)no1 (configuration not stated)	KCNQ2 inh -6.3
Cc1ccc(C2(CCNCc3ccco3)CCOC(C(C)C)C2)cc1 (configuration not stated)	none (no result: KCNQ2 pot)
COc1cc(OC)c(C2CC(=O)N3CN(C)CSC3=C2C#N)cc1OC (configuration not stated)	none
Cc1cc(C)n2nc(SC(C)C(=O)NC3CCCCC3C)nc2n1 (configuration not stated)	none
CN(Cc1ccccc1F)C(=O)CN1c2cccc3cccc(c23)S1(=O)=O	none (no result: KCNQ2 pot)
CCCCNC(=O)CCSc1ccc(C)cc1	none (no result: KCNQ2 pot)
O=C1/C(=C\c2ccc3ccccc3c2)CCCc2ccccc21	KCNQ2 inh -6.51
CC(=O)c1ccc(NC(=O)c2ccc3nc(-c4ccco4)c(-c4ccco4)nc3c2)cc1	none (no result: KCNQ2 pot)
CC1Cc2ccccc2N1C1=CC(=O)CCC1 (configuration not stated)	none (no result: KCNQ2 pot)
COc1ccc2nc(SCCN(C)C)[nH]c2c1	none (no result: KCNQ2 pot)
COc1ccc(NC(=O)CC2C(=O)N(Cc3ccccc3)C(=S)N2CCN2CCOCC2)cc1 (configuration not stated)	none (no result: KCNQ2 pot)
CN1CCN(S(=O)(=O)c2ccc(CNC(=O)c3ccccc3)s2)CC1	none
COc1ccc(CCNC(=O)c2cccn2C)cc1	none
O=C(COc1ccc(F)c(Cl)c1)N1CCCCCCC1	none (no result: KCNQ2 pot)
CC1(C)CC(=O)C(C2=NC3(CCCCCC3)Cc3ccccc32)=C(O)C1	KCNQ2 inh -5.8
COc1ccc(Nc2cc(C(=O)N3CCc4ccccc4C3)c3ccccc3n2)c(OC)c1	KCNQ2 inh -8
Cc1ccccc1OCC(=O)NNC(=O)C1CCN(c2ncnc3sc(C)c(C)c23)CC1	none (no result: KCNQ2 pot)
COC(=O)c1c(NC(=O)CC2SC(N)=NC2=O)sc2c1CCC(C(C)(C)C)C2 (configuration not stated)	none
CCN(c1ccccc1)S(=O)(=O)c1cc(C(=O)Nc2cccc(Cl)c2)ccc1F	KCNQ2 inh -8.11
CC(c1ccco1)N(C(=O)COc1ccc(Cl)cc1Cl)c1ccccn1 (configuration not stated)	KCNQ2 inh -11
Cc1cc2[nH]c(=O)c(=O)[nH]c2cc1S(=O)(=O)Nc1cccc(C)c1C	none (no result: KCNQ2 pot)
CCCOP(=O)(c1ccc(N(C)C)cc1)C(O)c1ccc(Cl)cc1 (configuration not stated)	none (no result: KCNQ2 pot)
Nc1nc(SCC(=O)Nc2cccc(Oc3ccccc3)c2)n[nH]1	KCNQ2 pot 6.4
COc1cccc(NC(=O)N2CCCC2C(=O)Nc2cc(C)ccc2OC)c1 (configuration not stated)	none
COc1ccccc1-c1noc2ncnc(Nc3ccc4c(c3)OCO4)c12	none
COc1cc(OC)cc(C(=O)NCCCCc2ccccc2)c1	KCNQ2 inh -8.2
COc1ccc(OC)c(CCNC(=O)Cn2sc3nc(C)cc(C)c3c2=O)c1	KCNQ2 inh -9.32
CCN(CC(=O)Nc1ccccc1OC)C(=O)c1cc(-c2ccccc2)nn1-c1ccccc1	none (no result: KCNQ2 pot)
CCc1cc(/C(Cc2ccccn2)=N\O)c(O)cc1O	none (no result: KCNQ2 pot)
O=C(C[n+]1ccc(-c2ccccc2)cc1)Nc1ccc([N+](=O)[O-])cc1	none
CC(/C=N/Nc1ccc2nncn2n1)=C\c1ccccc1	none (no result: KCNQ2 pot)
